From PubChem BioAssay
TDP1 inh: TDP1 (human) enzyme inhibition; Q9NUW8; AID 485290; 350,000 tested, 0.28% active; Potency, µM (series often up to 130 µM), for inactives: top-dose activity change, negative = inhibition, most hits filed as inhibitors; recombinant TDP1, AlphaScreen DNA substrate cleavage; also: potency is read from the fitted curve at half-maximal effect; nearly all actives have a fitted effect of over 40% in size
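Recombinant human Tdp1 (E. coli-expressed, 1 nM final) preincubated with compounds 15 min at room temperature, then 5'-biotin/3'-phosphotyrosine-FITC DNA substrate (15 nM final) added for 5 min. AlphaScreen beads (10 ug/ml final) added 10 min; cleavage lowers signal.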
ELG1 repair inh: inhibitors of ELG1-dependent DNA repair in HEK293T cells; AID 504467; Potency, µM (top dose mostly 46.1 µM), for the others: top-dose activity change, negative = inhibition, usual class: inhibitors; HEK293T ELG1-luciferase reporter, luminescence, 16 h; DNA damage induced by 5-fluorouridine; 330,000 tested, 2.3% active; also: potency is read from the fitted curve at half-maximal effect; nearly all actives have a fitted effect of over 55% in size
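In this reporter screen, reduction of luminescence relative to DMSO vehicle indicated activity. Compounds and 5-fluorouridine were added together to 2,000 cells per well, incubated for 16 hr at 37 °C, then developed with ONE-Glo.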
Giardia killer: Giardia lamblia killing. Giardia lamblia trophozoite viability. activity change, % at 7.66 µM, hits read low. 340,000 tested, 0.15% active; in the data active = activity change below about -80%; inconclusive = between about -30% and that limit;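 also: parasites exposed to compound for two days anaerobically before the ATP read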
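ATP-content bioluminescence gauges trophozoite survival. Cells (100/well) receive compound and incubate anaerobically for 48 hrs at 37 deg C; detection reagent follows for 15-30 min at room temperature.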
DT40 TDP1 no CPT: qHTS for Inhibitors of human tyrosyl-DNA phosphodiesterase 1 (TDP1): qHTS in cells in absence of CPT | AID 686978, 2013 | DT40 Tdp1-/- hTDP1 cells, no CPT, ATP luminescence, 48 h | 420,000 tested, 15% active | Potency, µM (highest dose often 46.2 µM), inactives show at the highest dose activity change, negative = growth inhibition, actives largely listed as inhibitors; also: potency is read from the fitted curve at half-maximal effect; nearly all actives have a fitted effect of over 55% in size
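A cellular qHTS used chicken DT40 cells lacking endogenous Tdp1 but carrying stably transfected human TDP1. Compounds were applied without camptothecin, and cell growth kinetics were judged by ATP-dependent luminescence after ≥48 hr.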
DT40 TDP1 CPT: growth inhibition of DT40 Tdp1-/-;hTDP1 cells with camptothecin (screen for TDP1 inhibitors). chicken DT40 Tdp1-/-;hTDP1 cells + 20 nM CPT, ATP luminescence, 48 h. 420,000 tested, 12% active. Potency, µM (highest dose often 46.2 µM), inactives show at the highest dose activity change, negative = growth inhibition, actives largely listed as inhibitors. AID 686979; also: potency is read from the fitted curve at half-maximal effect; nearly all actives have a fitted effect of over 55% in size
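Cell growth measured by CellTiter-Glo luminescence after a minimum 48 h, 37 C compound exposure with 20 nM CPT in Tdp1-knockout DT40 cells stably expressing hTDP1, seeded 400/well; qHTS titration format.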
IL1B secr inh: inhibitors of inflammasome signaling (IL-1 beta secretion); activity change, % at 57.5 µM; AID 743279; THP-1 LPS/ATP IL-1B secretion, AlphaLISA, 16 h; active compounds read low; 360,000 tested, 4.7% active; in the data active = activity change below about -50%; inconclusive = mostly about -30% to -49%
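Secreted IL-1B measured by AlphaLISA bead assay after 16 h compound exposure of THP-1 cells; compounds (final up to 57.5 uM) added 1 h before LPS (250 ng/mL) and ATP (1.25 mM) stimulation; lower signal means less secretion.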
Starred values were filed as active, the others as inactive; i = inactive; ? = inconclusive; nt = no result given; [ ] = dose if it differs, or a comment. A selection: hits, their analogues and other compounds. The true share with any hit is near 19%. Unless noted, calls follow the shape of the dose curve; as a rule, active = well fitted curve in the direction sought with a large enough effect; inconclusive = small, poorly fitted or top-dose-only effect, or another doubt; inactive = no such curve, though single readings can be large; an effect the other way counts as inactive or inconclusive. % is scaled to controls: 0 for no effect and ±100 for the full control effect.

SMILES	TDP1 inh	ELG1 repair inh	Giardia killer	DT40 TDP1 no CPT	DT40 TDP1 CPT	IL1B secr inh
CCc1cnc2c(c1SCC(=O)NCc1ccccc1Cl)c(=O)n(C)c(=O)n2C	3%	nt	nt	-16%	1%	nt
COc1ccc(CN(C(=O)c2ccccc2Br)C2CCS(=O)(=O)C2)cc1 (stereo not given)	nt	9%	12	-21%	6%	14
Nc1c(C(=O)NCc2ccco2)c2nc3ccccc3nc2n1CCc1ccccc1	1%	?	11	?	?	-57*
O=C(COc1ccc(S(=O)(=O)N2CCOCC2)cc1)NCCCn1ccnc1	5%[0.0935 µM]	11%	-6	-7%	14%	13
O=C(CN1CCOCC1)Nc1nc(-c2ccccc2)cs1	nt	-8%	6	?	-11%	-6
Cc1ccc(SCC(=O)OCC(=O)N(CC(C)C)c2c(N)n(Cc3ccccc3)c(=O)[nH]c2=O)cc1C	0%	-8%	-3	?	?	-19
O=c1c(Cl)c(Cl)cnn1-c1ccccc1	3%	18µM*	8	3.3µM*	2.9µM*	-99*
Cc1ccc(NC(=O)CN(C)C(=O)c2ccccc2OCc2c(C)noc2C)cc1	nt	?	3	-14%	-23%	-7
COc1cc(C2C(=O)N(C3CCCCCC3)CC(=O)N2CCc2ccccc2)ccc1OC(C)C (stereo not given)	10%	nt	nt	13µM*	16µM*	nt
COc1ccc(CNC(=O)c2cccc(S(=O)(=O)N3CCCCC3)c2)cc1OC	-5%	?	1	?	13µM*	-14
Cc1nc2nc[nH]n2c(=O)c1NS(=O)(=O)c1ccc(Br)cc1	-4%[12.3 µM]	nt	nt	-10%	6%	nt
COC(=O)c1ccccc1NC(=O)C1CCCN(S(=O)(=O)c2ccccc2)C1 (stereo not given)	2%	?	-7	?	?	-5
COCCN1CCn2c(nc3cc(NC(C)=O)ccc32)C1	nt	?	1	8%	10%	15
CCOc1ccc(Nc2cc(C)nc3ccc(C)cc23)cc1	nt	nt	1	?	23µM*	-88*
CCCc1nc(SCC(=O)N2CCc3ccccc3C2)c2ccccc2n1	5%	-22%	1	?	?	-72*
Cc1ccccc1CNC(=O)C1CCN(c2nnc(-n3c(C)ccc3C)s2)CC1	5%	nt	nt	?	16µM*	nt
Cc1ccc2ccccc2c1C(O)c1ncc(-c2ccc(Cl)cc2)[nH]1 (stereo not given)	nt	nt	nt	8.2µM*	?	13
Cc1nnc(N2CCC(C(=O)N3CCCCCC3)CC2)c2nn(-c3ccc(Cl)cc3)c(C)c12	1%	?	-3	?	18µM*	-26
CCCCc1ccc(NC(=O)CSC2=NN3CCCC(=O)N=C3S2)cc1	3%[0.0935 µM]	-23%	3	?	?	36
COc1ccc(NC(=O)c2cc(-c3cc(F)ccc3OCC3CCCO3)n[nH]2)cc1OC (stereo not given)	nt	nt	nt	21µM*	?	-81*
COc1ccc(OCC(O)CNC2CCCC2)cc1 (stereo not given)	nt	1%	-6	?	-11%	-17
O=[N+]([O-])/C(=C\Nc1ccc(F)cc1F)S(=O)(=O)c1ccccc1	nt	8%	34	-6%	-6%	-12
Cc1ccc(C)c(S(=O)(=O)N2CCCCC2CCNC(=O)C(=O)NCc2ccccc2)c1 (stereo not given)	6%	?	19	18µM*	23µM*	-19
O=C(Nc1cccc(-n2cnnn2)c1)C1CCCN(Cc2cccc(C(F)(F)F)c2)C1 (stereo not given)	0%	?	27	18µM*	13µM*	i
CS(=O)(=O)Nc1cccc(NC(=O)C2Cc3c(-c4cccc(F)c4)ccnc3O2)c1 (stereo not given)	nt	nt	nt	3.3µM*	5.2µM*	-10
COC(=O)Cc1ccc(OC2(C)CCN(Cc3csc4ccccc34)C2)cc1 (stereo not given)	nt	nt	nt	?	?	23
COc1ccc2c(c1)OCC(Cc1ccc(OC)c(O)c1)C2=O (stereo not given)	8%	nt	nt	0.58µM*	0.73µM*	nt
